Compounds without any hit were thinned out: in the full panel of roughly 79,000, 15% have a hit. Rule as the data show it: active = growth inhibition above about 70%; inactive = the rest. Where a SMILES comes first, the peptide text is derived from it. [ ]: non-standard residue; d: D form. The star is where a group is joined. ξ: configuration not given here. Cbz = O=C(OCc1ccccc1)*; ξNva = CCCC(N)C(=O)O
What was measured:
[1] = NCI Yeast Anticancer Drug Screen. Data for the rad50 strain (AID 155);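 also: 0% = growth of vehicle-only cultures of the same strain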; conditions: S. cerevisiae rad50 strain growth inhibition; at 50.0 µM; hits give high values
In short: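 Relative growth inhibition (compound vs vehicle) was measured in yeast with a defined repair-gene alteration.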

[2] = NCI Yeast Anticancer Drug Screen. Data for the mec2-1 strain (AID 157); conditions: S. cerevisiae mec2-1 strain, at 50.0 µM, hits give high values
In short: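 Each compound was tested on mec2-1 yeast, a strain altered in DNA damage repair or cell cycle control. Growth inhibition is reported relative to vehicle.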

[3] = NCI Yeast Anticancer Drug Screen. Data for the sgs1 mgt1 strain (AID 161);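 also: 0% = growth of cultures given vehicle only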; conditions: S. cerevisiae sgs1 mgt1 strain, at 50.0 µM, hits give high values
In short: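 Test agents were incubated with a DNA-repair-mutant yeast strain. Growth was then read and compared against vehicle-treated controls.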

[4] = NCI Yeast Anticancer Drug Screen. Data for the cln2 rad14 strain (AID 165);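 also: 0% = growth equal to vehicle treated cultures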; conditions: S. cerevisiae cln2 rad14 strain, at 50.0 µM, hits give high values
In short: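 Test compounds were added to cln2 rad14 yeast cultures; inhibition of growth was then determined by comparison with vehicle treatment.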

[5] = NCI Yeast Anticancer Drug Screen. Data for the bub3 strain (AID 167); conditions: S. cerevisiae bub3 mutant strain, at 50.0 µM, hits give high values
In short: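 Screening used yeast with an engineered genetic alteration affecting cell cycle control. Compound-exposed cultures were compared with vehicle cultures, and reduced growth was taken as inhibition.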

[6] = NCI Yeast Anticancer Drug Screen. Data for the mlh1 rad18 strain (AID 175); conditions: S. cerevisiae mlh1 rad18 strain growth inhibition; at 50.0 µM; hits give high values
In short: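 Inhibition values reflect reduced growth of mutant yeast versus vehicle-treated controls following compound exposure; the mutations affect DNA damage repair.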

Measured: growth inhibition

CC(C)NC(=O)C(C(C)C)C(C)(C)C (stereo unspecified)
inactive: [1] -2.95% | [2] 5.25% | [3] 1.35% | [4] 12.1% | [5] 9.2% | [6] -2.15%

CCOC(=O)C(=O)O
inactive: [1] 12.3% | [2] -9.3% | [3] -4.85% | [4] -7.8% | [5] -5.05% | [6] -5.7%

Cc1cc(=O)[nH]c(NN)n1
inactive: [1] 1% | [2] -1.85% | [3] -1.85% | [4] 23.1% | [5] 21.9% | [6] 2.15%

Nc1ccc(S(=O)(=O)Nc2ccc([N+](=O)[O-])cn2)cc1
inactive: [1] -28.4% | [2] -43% | [3] 17.2% | [4] 17% | [5] -20.4% | [6] -15.6%

CCOC(=O)C(c1ccccc1)C(Cc1ccccc1)(c1ccccc1)c1ccccc1 (stereo unspecified)
inactive: [1] 10.1% | [2] 9.2% | [3] 17.3% | [4] 19.6% | [5] -4.6% | [6] 10.7%

CCCCc1ccccn1
inactive: [1] -9.1% | [2] 4.15% | [3] 14.1% | [4] -42.5% | [5] 7.4% | [6] 16.9%

COC(=O)C1CC(=O)CCC1c1ccccc1 (stereo unspecified)
inactive: [1] 1.5% | [2] -7.25% | [3] -16.1% | [4] -6.45% | [5] -7.55% | [6] -16.6%

CC(C(=O)c1ccccc1)C(=O)c1ccccc1
inactive: [1] -2.7% | [2] -13% | [3] -7.9% | [4] -9.95% | [5] -5.8% | [6] -1.65%

O=[N+]([O-])c1ccccc1S(=O)(=O)N(CCCCCN(S(=O)(=O)c1ccccc1[N+](=O)[O-])S(=O)(=O)c1ccccc1[N+](=O)[O-])S(=O)(=O)c1ccccc1[N+](=O)[O-]
inactive: [1] -5.75% | [2] -5.95% | [3] 10.8% | [4] 20.6% | [5] -27.9% | [6] -11.4%

O=C1Cc2c(-c3ccccc3)cc(-c3ccccc3)nc2-c2ccccc2N1
inactive: [1] -4.2% | [2] 39.2% | [3] 39% | [4] 25.7% | [5] 29.2% | [6] 41.2%

CC(=O)OCCOCCCl
inactive: [1] -12.8% | [2] 20.2% | [3] 1.5% | [4] -13.3% | [5] 19.2% | [6] 12.1%

COC1CC(OC2C(C)OC(OC3C(C)OC(OC4C(O)CC(O[C@H]5CC[C@@]6(C)C(=CC[C@]7(O)[C@@H]6C[C@@H](OC(=O)/C=C/c6ccccc6)[C@@]6(C)[C@]7(O)CC[C@@]6(O)C(C)=O)C5)OC4C)CC3OC)CC2OC)OC(C)C1O (stereo partly specified)
inactive: [1] -13.4% | [2] 7.95% | [3] -8.6% | [4] 16.2% | [5] -6.75% | [6] -53.8%

CCN(CC)CC#CCCCN(CC)CC
inactive: [1] -29.3% | [2] -30.2% | [3] -27.9% | [4] 1.75% | [5] -44.5% | [6] -7.6%

COc1cccc(C(=O)O)c1O
inactive: [1] -16.9% | [2] -11.8% | [3] -15.3% | [4] -8.8% | [5] -19.9% | [6] -7.7%

Cc1ccc(O)c(C(C)(C)C)c1
inactive: [1] 14.9% | [2] -8% | [3] 20.4% | [4] 21.3% | [5] -0.65% | [6] 8.5%

c1ccc(CCN=C2c3ccccc3-n3cccc32)nc1
inactive: [1] 33.5% | [2] 0.95% | [3] -6.75% | [4] -28.1% | [5] 10.6% | [6] 16.4%

Cc1ccc(N=Nc2ccc(C)cc2NC(=O)Nc2cc([N+](=O)[O-])ccc2F)cc1
inactive: [1] 13.4% | [2] -16.1% | [3] -4.6% | [4] -5.9% | [5] -4.3% | [6] -5.4%

O=C(Cc1csc(N=Nc2c(O)[nH]c3ccccc23)n1)Nc1ccccc1
inactive: [1] -16.2% | [2] -24.4% | [3] -6.35% | [4] -8.75% | [5] -7.05% | [6] 10.9%

CC1=NN2C(=O)CSC2=NC(C)(C)C1
inactive: [1] -5.35% | [2] -12.8% | [3] 7.45% | [4] 25.9% | [5] -5.75% | [6] -9.95%

C(=Nc1cnc2ccccc2c1)c1ccc2ccccc2n1
inactive: [1] -5.3% | [2] -13.4% | [3] -11.3% | [4] -6.2% | [5] -55.9% | [6] -14.8%

O=C(NNC(=O)c1ccc(Cl)cc1Cl)c1ccc2ccccc2c1
inactive: [1] 9.4% | [2] -42% | [3] -14.4% | [4] 6% | [5] -0.1% | [6] -0.55%

Fc1cccc(C2SCc3nc4cc5ccccc5cc4n32)c1 (stereo unspecified)
inactive: [1] -21.8% | [2] -1.25% | [3] 8.8% | [4] -0.45% | [5] -19.7% | [6] -9.65%

CCOC(=O)C(=O)Cc1cnccn1
inactive: [1] -25.2% | [2] -12.7% | [3] -11.8% | [4] -0.9% | [5] -17.8% | [6] -2.65%

CCOC(=O)C(C#N)CCC(C)=O (stereo unspecified)
inactive: [1] -12.3% | [2] -11.1% | [3] 17.4% | [4] -24.4% | [5] -7.8% | [6] -28.6%

O=C([O-])[C+](C=Cc1cccc2ccccc12)C(=O)O
inactive: [1] 9.05% | [2] -5.4% | [3] 8.35% | [4] 5.35% | [5] 3.35% | [6] 31.3%

NC(=O)c1nnsc1N/N=C/c1ccc([N+](=O)[O-])cc1
inactive: [1] 8.85% | [2] 25.9% | [3] -25.1% | [4] -2.05% | [5] -20.1% | [6] -5.1%

CCCC(NC(=O)OCc1ccccc1)C(=O)NCC(=O)O (stereo unspecified) (Cbz-[ξNva]-Gly-OH)
inactive: [1] 24.6% | [2] 7.2% | [3] 6.05% | [4] 23.4% | [5] 8.7% | [6] 8.55%

O=[N+]([O-])c1ccc(/C=C/c2cc(N(CCO)CCO)c3ccccc3n2)cc1
inactive: [1] 8.35% | [2] -1.05% | [3] -31.2% | [4] -11.1% | [5] -0.4% | [6] -2.95%

CCCCCC(O)c1ccc2c(c1)OCO2 (stereo unspecified)
inactive: [1] 13.8% | [2] 12.9% | [3] 10.4% | [4] 2.2% | [5] -8.85% | [6] 0%

O=[N+]([O-])c1ccccc1S(=O)(=O)NC1c2ccccc2Oc2ccccc21
inactive: [1] 31.9% | [2] 28.3% | [3] 19.4% | [4] 2.75% | [5] -0.8% | [6] 43.6%

O=c1[nH]c2cc(Br)c(Br)cc2c2ccc(Br)cc12
inactive: [1] 43% | [2] -3.8% | [3] 13.7% | [4] 1.3% | [5] 5.8% | [6] 5.15%

COC(=O)c1ccc(SCCC2(COS(C)(=O)=O)OCCO2)cc1
inactive: [1] 18.6% | [2] -16.9% | [3] 1.35% | [4] 18.7% | [5] 1.4% | [6] -4.1%

COc1ccc(C2(C#N)CCCC2)cc1
inactive: [1] 5.8% | [2] 12.4% | [3] 0.95% | [4] -30.6% | [5] 0.7% | [6] 8.7%

Cc1c(C)c2cc3c(=O)c(CCl)coc3c(C)c2oc1=O
inactive: [1] 22.4% | [2] 1.15% | [3] 16% | [4] 15.6% | [5] -7.15% | [6] -5.95%

Cc1cc2nc(N)n[n+]([O-])c2cc1C
inactive: [1] 8.4% | [2] 7.35% | [3] 2% | [4] -6.25% | [5] 1% | [6] -24.9%

CC1CC(NN(C)C)C2(C(N)=O)C(N)=NC(=O)C12C#N (stereo unspecified)
inactive: [1] 5.45% | [2] 9.15% | [3] -23.9% | [4] 3.8% | [5] -24.7% | [6] -46.1%

COC(=O)NC1=Nc2ccc(Cl)cc2NS1
inactive: [1] 2.4% | [2] -10.2% | [3] -25.1% | [4] 2.05% | [5] 22.1% | [6] -4.65%

CCOC(=O)CNC1C(NC(C)=O)C(OC)OC2COC(c3ccccc3)OC21 (stereo unspecified)
inactive: [1] -7.7% | [2] 6.6% | [3] 6.7% | [4] -12.3% | [5] -0.75% | [6] -2.4%

CC(C)CC(=O)C(C)C(C)C (stereo unspecified)
inactive: [1] 12.4% | [2] -1.85% | [3] 4.25% | [4] -4.25% | [5] 4% | [6] 1.5%

CCCCCCCNc1ccc(C(=O)OCC)cc1
inactive: [1] -1.5% | [2] 5.35% | [3] -1.95% | [4] 8.15% | [5] 7.3% | [6] -7.55%

O=C(Cc1ccccc1)c1ccc(N2CCOCC2)cc1
inactive: [1] 21.5% | [2] -19.2% | [3] 11.5% | [4] 13.2% | [5] 26.1% | [6] 25.7%

— PubChem BioAssay (NCI)
